Measured values reported in PubChem BioAssay (NCATS).
Inconclusive results are not listed. Where a call stands in place of a potency, no number is given. A number with no mark means an inactive call. Activity calls are given as the source filed them. The call rests on the fitted dose curve; in most records, active means well fitted curve in the direction sought with a large enough effect; inconclusive means small, poorly fitted or top-dose-only effect, or another doubt; inactive means no such curve, though single readings can be large; an effect the other way counts as inactive or inconclusive.

Key:
[1] = molecular target: Rap guanine nucleotide exchange factor 3 (Homo sapiens) (UniProt O95398); assay: Confirmatory qHTS for antagonist of cAMP-regulated guanine nucleotide exchange factor 3 (EPAC1) (AID 1645880); conditions: EPAC1 Rap1B-BODIPY-GDP exchange, fluorescence; activity, negative = inhibition: at 115 µM (top of the series); further: nearly all actives have a fitted effect of over 55% in size; further: potency means the concentration at half of the fitted maximal effect
Rap guanine nucleotide exchange factor 3 (Homo sapiens), sequence (O95398 whole entry, looked up): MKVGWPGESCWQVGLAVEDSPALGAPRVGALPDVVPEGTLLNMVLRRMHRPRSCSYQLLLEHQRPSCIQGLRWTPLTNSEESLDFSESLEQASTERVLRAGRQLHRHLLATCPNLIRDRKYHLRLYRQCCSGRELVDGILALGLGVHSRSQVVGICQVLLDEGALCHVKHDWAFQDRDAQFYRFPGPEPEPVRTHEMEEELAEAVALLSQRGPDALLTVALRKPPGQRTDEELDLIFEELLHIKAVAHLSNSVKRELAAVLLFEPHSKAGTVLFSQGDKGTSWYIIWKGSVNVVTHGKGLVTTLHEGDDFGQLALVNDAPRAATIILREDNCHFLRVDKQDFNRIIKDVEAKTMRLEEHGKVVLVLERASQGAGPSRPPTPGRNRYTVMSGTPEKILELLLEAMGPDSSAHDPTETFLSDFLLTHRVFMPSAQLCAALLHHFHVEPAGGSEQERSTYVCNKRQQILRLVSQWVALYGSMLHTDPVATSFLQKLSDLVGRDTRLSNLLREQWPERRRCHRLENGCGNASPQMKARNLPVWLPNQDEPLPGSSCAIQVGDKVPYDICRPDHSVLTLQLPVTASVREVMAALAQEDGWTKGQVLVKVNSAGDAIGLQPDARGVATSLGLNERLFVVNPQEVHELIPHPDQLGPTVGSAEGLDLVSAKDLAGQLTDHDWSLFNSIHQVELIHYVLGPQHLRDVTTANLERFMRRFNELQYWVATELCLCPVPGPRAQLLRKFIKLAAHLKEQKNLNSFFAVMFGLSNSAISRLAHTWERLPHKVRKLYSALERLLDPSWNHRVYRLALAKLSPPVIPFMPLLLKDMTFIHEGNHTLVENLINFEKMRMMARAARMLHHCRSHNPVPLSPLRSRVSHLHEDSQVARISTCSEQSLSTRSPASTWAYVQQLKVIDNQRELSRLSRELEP
Summary of the method: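 Nucleotide exchange uses 100 nM EPAC1, 250 nM RAP1B-BODIPY-GDP and 50 uM GDP, with compounds in a concentration-titration series. After 5 min at room temperature, fluorescence (480 nm ex/540 nm em) is read every 5 min for 30 min. Data are normalized to control ATA and DMSO.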

[2] = molecular target: Rap guanine nucleotide exchange factor 3 (Homo sapiens) (UniProt O95398); assay: Confirmatory qHTS for agonist of cAMP-regulated guanine nucleotide exchange factor 3 (EPAC1) (AID 1645881); further: nearly all actives have a fitted effect of over 75% in size; further: potency means the concentration at half of the fitted maximal effect;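 on activation: EPAC1 catalysed release of BODIPY-GDP from Rap1B seen as fluorescence loss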
[3] = molecular target: Rap guanine nucleotide exchange factor 4 (Homo sapiens) (UniProt Q8WZA2); assay: Confirmatory qHTS for agonist of cAMP-regulated guanine nucleotide exchange factor 4 (EPAC2) (AID 1645884);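 further: nucleotide exchange releases bodipy-GDP from Rap1 and this lowers its fluorescence; nearly all actives have a fitted effect of over 65% in size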; further: potency means the concentration at half of the fitted maximal effect
Rap guanine nucleotide exchange factor 4 (Homo sapiens), sequence (Q8WZA2 whole entry, looked up): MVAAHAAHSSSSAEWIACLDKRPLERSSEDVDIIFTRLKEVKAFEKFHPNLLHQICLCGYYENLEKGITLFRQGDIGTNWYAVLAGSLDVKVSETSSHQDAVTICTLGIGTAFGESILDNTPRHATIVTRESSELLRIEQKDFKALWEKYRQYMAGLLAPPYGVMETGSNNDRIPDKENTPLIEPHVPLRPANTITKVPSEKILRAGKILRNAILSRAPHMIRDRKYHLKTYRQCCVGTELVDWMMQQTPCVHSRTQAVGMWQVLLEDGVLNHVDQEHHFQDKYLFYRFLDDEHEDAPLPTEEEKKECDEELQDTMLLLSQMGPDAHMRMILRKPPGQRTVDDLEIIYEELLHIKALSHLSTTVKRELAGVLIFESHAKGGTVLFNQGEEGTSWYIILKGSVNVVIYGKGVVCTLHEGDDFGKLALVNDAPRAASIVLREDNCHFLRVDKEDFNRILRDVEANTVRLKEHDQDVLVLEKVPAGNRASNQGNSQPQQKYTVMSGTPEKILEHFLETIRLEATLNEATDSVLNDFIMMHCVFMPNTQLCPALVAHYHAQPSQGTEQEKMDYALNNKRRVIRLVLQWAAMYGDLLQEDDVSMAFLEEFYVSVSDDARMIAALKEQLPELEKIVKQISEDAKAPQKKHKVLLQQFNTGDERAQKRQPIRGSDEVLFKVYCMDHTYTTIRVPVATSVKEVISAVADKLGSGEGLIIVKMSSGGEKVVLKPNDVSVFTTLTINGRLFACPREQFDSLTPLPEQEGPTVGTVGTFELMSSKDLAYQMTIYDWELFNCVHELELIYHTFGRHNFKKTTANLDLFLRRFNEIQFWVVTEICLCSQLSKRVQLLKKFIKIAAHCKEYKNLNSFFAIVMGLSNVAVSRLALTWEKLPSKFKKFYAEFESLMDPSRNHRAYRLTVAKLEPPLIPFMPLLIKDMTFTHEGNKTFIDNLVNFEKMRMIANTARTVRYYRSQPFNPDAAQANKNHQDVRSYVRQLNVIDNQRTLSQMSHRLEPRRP

[4] = molecular target: Rap guanine nucleotide exchange factor 3 (Homo sapiens) (UniProt O95398); assay: Counterscreen qHTS for antagonist of cAMP-regulated guanine nucleotide exchange factor 3 (EPAC1) (AID 1645888);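 further: fluorescence loss as bound BODIPY-GDP is released from Rap1B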
Summary of the method: (§1)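 Rap1B–BODIPY-GDP (250 nM) with 50 uM GDP; compounds pin-transferred to 9.74 nM–152 uM final (activator) or from 7.32 nM upwards (inhibitor). Fluorescence Ex/Em 480/540 nm read at 5 and 30 min, then after adding cAMP or buffer, at room temperature.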

[5] = molecular target: Rap guanine nucleotide exchange factor 3 (Homo sapiens) (UniProt O95398); assay: Counterscreen qHTS for agonist of cAMP-regulated guanine nucleotide exchange factor 3 (EPAC1) (AID 1645889); further: nearly all actives have a fitted effect of over 40% in size; further: potency means the concentration at half of the fitted maximal effect
Summary of the method: as §1

O=C(Cc1ccc(Br)cc1)N(Cc1ccccc1)c1ccccn1
Potency [1]: inactive
Potency [2]: inactive
Potency [3]: inactive
Potency [4]: inactive
Potency [5]: inactive

Cc1cccc(NC(=O)Cn2c(O)c(N=NC(=O)c3ccccc3O)c3ccccc32)c1
Potency [1]: 75.7 µM (active)
Potency [2]: inactive
Potency [3]: inactive
Potency [4]: inactive
Potency [5]: inactive

COc1ccccc1C(=O)Nc1ccccc1C(=O)N1C(C)CCCC1C (stereo not given)
Potency [1]: inactive
Potency [2]: inactive
Potency [3]: inactive
Potency [4]: inactive
Potency [5]: inactive

N#C/C(=C/c1ccc(N2CCCCC2)o1)C(=O)Nc1ccc(Cl)cc1
Potency [1]: inactive
Potency [2]: 17.8 µM (active)
Potency [3]: 100 µM (active)
Potency [4]: inactive
Potency [5]: 12.6 µM (active)

CCOC(=O)C1CCCN(C(=O)c2cc(-c3ccco3)nc3ccccc23)C1 (stereo not given)
Potency [1]: 15.1 µM (active)
Potency [2]: inactive
Potency [3]: inactive
Potency [4]: inactive
Potency [5]: inactive

CC(=O)NC(c1ccccc1)c1nc(-c2cccs2)cs1 (stereo not given)
Potency [1]: inactive
Potency [2]: inactive
Potency [3]: inactive
Potency [4]: inactive
Potency [5]: inactive

O=c1ccc(-c2ccccc2)nn1Cc1ccc(Cl)cc1
Potency [1]: inactive
Potency [2]: inactive
Potency [3]: inactive
Potency [4]: inactive
Potency [5]: inactive

CC(=O)OCCNc1cc(N2CCN(C)CC2)c2noc3c2c1C(=O)c1ccccc1-3
Potency [1]: inactive
Potency [2]: inactive
Potency [3]: inactive
Potency [4]: inactive
Potency [5]: inactive

CCOC(=O)N/N=C/c1ccc(OCCSc2ccc(Cl)cc2)c(OC)c1
activity, negative = inhibition [1]: -73.5% (active)
Potency [2]: inactive
Potency [3]: inactive
Potency [4]: inactive
Potency [5]: inactive

Cc1noc(C)c1C(=O)N(CC(C)C)c1nc2ccccc2s1
Potency [1]: inactive
Potency [2]: inactive
Potency [3]: inactive
Potency [4]: inactive
Potency [5]: inactive

Cc1cc(C)n(Cc2ccc(C(=O)N/N=C/c3ccc(-c4ccc([N+](=O)[O-])cc4)o3)o2)n1
Potency [1]: 47.8 µM (active)
Potency [2]: inactive
Potency [3]: inactive
Potency [4]: inactive
Potency [5]: inactive

O=C1CCc2cc(S(=O)(=O)NCc3ccc(F)cc3)cc3c2N1CC3
Potency [1]: inactive
Potency [2]: inactive
Potency [3]: inactive
Potency [4]: inactive
Potency [5]: inactive

COCCN(CCOC)Cc1cc(=O)oc2cc(C)c(Cl)cc12
Potency [1]: inactive
Potency [2]: inactive
Potency [3]: inactive
Potency [4]: inactive
Potency [5]: inactive

O=C(Nc1ccccc1Cc1ccccc1)c1ccccc1NS(=O)(=O)c1ccc(Cl)s1
Potency [1]: 22.4 µM (active)
Potency [2]: inactive
activation [3]: 8.53% [at 17.1 µM, percent relative to cAMP agonist control]
activity change, negative = inhibition [4]: -15.4% [at 30.8 µM]
activation [5]: 8.31% [at 30.8 µM]

CCOC(=O)C1=C(C)N=c2s/c(=C\c3ccc(OCC(=O)O)cc3)c(=O)n2C1c1ccc(OC(C)C)cc1 (stereo not given)
Potency [1]: 75.7 µM (active)
Potency [2]: inactive
Potency [3]: inactive
Potency [4]: inactive
Potency [5]: inactive

N=c1c(S(=O)(=O)c2ccc(Br)cc2)cc2c(=O)n3ccccc3nc2n1C1CCCC1
Potency [1]: inactive
Potency [2]: inactive
Potency [3]: inactive
Potency [4]: inactive
Potency [5]: inactive

CC(=O)NC(c1cccc(F)c1)c1nc(-c2cccs2)cs1 (stereo not given)
Potency [1]: inactive
Potency [2]: inactive
Potency [3]: inactive
Potency [4]: inactive
Potency [5]: inactive
